Data published in PubChem BioAssay (NCI).
About 83,000 compounds went through this panel and 20% of them were active in at least one assay; those are over-represented in the sample as a whole.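 Plates (96-well) were seeded with cells, treated with compound at one concentration, and incubated for 48 hours before percent growth was determined.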 Active and inactive are the calls of the source. How the source made its calls: active means growth percent below 10; inactive means the rest.

Key:
Experiment in all cases: NCI-60 one-dose screen, 48 h (100 = growth as untreated, 0 = no growth, -100 = all killed)
Conditions in all cases: 10 µM unless noted
SK-MEL-2 melanoma = test system: SK-MEL-2 melanoma
EKVX NSCLC = test system: EKVX NSCLC
SN12C renal = test system: SN12C renal
UO-31 renal = test system: UO-31 renal
TK-10 renal = test system: TK-10 renal
ACHN renal = test system: ACHN renal
CAKI-1 renal = test system: CAKI-1 renal
MOLT-4 leukemia = test system: MOLT-4 leukemia
SR leukemia = test system: SR leukemia
OVCAR-8 ovarian = test system: OVCAR-8 ovarian
OVCAR-5 ovarian = test system: OVCAR-5 ovarian
OVCAR-4 ovarian = test system: OVCAR-4 ovarian
SK-OV-3 ovarian = test system: SK-OV-3 ovarian
IGROV1 ovarian = test system: IGROV1 ovarian
OVCAR-3 ovarian = test system: OVCAR-3 ovarian
HS 578T breast = test system: HS 578T breast
NCI/ADR-RES ovarian = test system: NCI/ADR-RES ovarian
CCRF-CEM leukemia = test system: CCRF-CEM leukemia
RPMI-8226 leukemia = test system: RPMI-8226 leukemia

Measured: growth

Cc1c(C(=O)NO)sc2ncnc(Nc3ccc(NC(=S)Nc4ccccc4)cc3)c12
inactive: SK-MEL-2 melanoma 104% | EKVX NSCLC 93.6% | SN12C renal 101% | UO-31 renal 85.1% | TK-10 renal 106% | ACHN renal 105% | CAKI-1 renal 96.6% | MOLT-4 leukemia 111% | SR leukemia 110% | OVCAR-8 ovarian 103% | OVCAR-5 ovarian 103% | OVCAR-4 ovarian 105% | SK-OV-3 ovarian 121% | IGROV1 ovarian 112% | OVCAR-3 ovarian 111% | HS 578T breast 105% | NCI/ADR-RES ovarian 99.6%

O=C(c1ccccc1)N1N=C(c2ccc(-n3ccc(C(F)(F)F)n3)cc2)CC1c1ccc[nH]1 (stereo not given)
inactive: SK-MEL-2 melanoma 97.7% | EKVX NSCLC 88.9% | SN12C renal 98.1% | UO-31 renal 77.8% | TK-10 renal 80.8% | ACHN renal 90.6% | CAKI-1 renal 84.1% | CCRF-CEM leukemia 85.6% | SR leukemia 66.7% | RPMI-8226 leukemia 74.7% | OVCAR-8 ovarian 93.7% | OVCAR-5 ovarian 83.4% | OVCAR-4 ovarian 110% | SK-OV-3 ovarian 128% | IGROV1 ovarian 95.8% | OVCAR-3 ovarian 103% | HS 578T breast 95.4% | NCI/ADR-RES ovarian 90.2%

BrC(Br)(Br)c1cnc2ccccc2n1
inactive: SK-MEL-2 melanoma 90.2% | EKVX NSCLC 70.4% | SN12C renal 71.6% | CCRF-CEM leukemia 23.2% | RPMI-8226 leukemia 41.8% | OVCAR-8 ovarian 45.4% | OVCAR-5 ovarian 60.3% | SK-OV-3 ovarian 69.4% | IGROV1 ovarian 51.9% | HS 578T breast 66.7% | NCI/ADR-RES ovarian 44.3%
active: UO-31 renal -51.1% | TK-10 renal -57.9% | ACHN renal -51.6% | CAKI-1 renal -29.7% | OVCAR-3 ovarian -27.5%

CO[C@@H]1[C@H](N(C)C(=O)c2ccccc2)C[C@@H]2O[C@]1(C)n1c3ccccc3c3c4c(c5c6ccccc6n2c5c31)C(=O)NC4=O
inactive: SK-MEL-2 melanoma 55.1% | EKVX NSCLC 27.9% | SN12C renal 33.4% | ACHN renal 35.4% | CCRF-CEM leukemia 44.5% | MOLT-4 leukemia 32.8% | RPMI-8226 leukemia 67.1% | OVCAR-8 ovarian 54% | OVCAR-5 ovarian 57% | OVCAR-3 ovarian 46.7% | HS 578T breast 20.5% | NCI/ADR-RES ovarian 42.9%
active: UO-31 renal -35.6% | TK-10 renal -20.3% | CAKI-1 renal -10.8% | IGROV1 ovarian 7.2%

NC(=S)N/N=C(\c1ccc(Cl)cc1)C1CC1
inactive: SK-MEL-2 melanoma 106% | EKVX NSCLC 69.8% | SN12C renal 83% | UO-31 renal 58.7% | TK-10 renal 102% | ACHN renal 88.4% | CAKI-1 renal 81.1% | CCRF-CEM leukemia 63.2% | RPMI-8226 leukemia 67.3% | OVCAR-8 ovarian 70.9% | OVCAR-5 ovarian 95.5% | OVCAR-4 ovarian 68.2% | SK-OV-3 ovarian 92.8% | IGROV1 ovarian 45.7% | OVCAR-3 ovarian 58.2% | HS 578T breast 99.6% | NCI/ADR-RES ovarian 67.3%

Cc1ccc(Nc2cc(=S)nc(N)[nH]2)cc1C
inactive: SK-MEL-2 melanoma 99.9% | EKVX NSCLC 79% | SN12C renal 92.4% | UO-31 renal 81.4% | TK-10 renal 144% | ACHN renal 91.2% | CAKI-1 renal 90.5% | CCRF-CEM leukemia 112% | SR leukemia 97.5% | RPMI-8226 leukemia 100% | OVCAR-8 ovarian 97.4% | OVCAR-5 ovarian 100% | OVCAR-4 ovarian 108% | IGROV1 ovarian 96% | OVCAR-3 ovarian 115% | HS 578T breast 98.6% | NCI/ADR-RES ovarian 105%

O=C(O)/C=C\C(=O)N1C/C(=C\c2ccccc2Cl)C(=O)/C(=C/c2ccccc2Cl)C1
active: SN12C renal -30.7% | UO-31 renal -64.9% | TK-10 renal 0.472% | CAKI-1 renal 0.997% | CCRF-CEM leukemia 3.66% | RPMI-8226 leukemia 3.9% | OVCAR-8 ovarian 4.98% | IGROV1 ovarian 1.94% | OVCAR-3 ovarian -37.7%
inactive: SK-MEL-2 melanoma 37% | EKVX NSCLC 40.1% | ACHN renal 20.3% | HS 578T breast 47.1%

CCOC(=O)C1=C(C)NC(C)=C(C(=O)OCC)C1c1cc(Br)c(O)c(OC)c1
active: SK-MEL-2 melanoma -7.22% | HS 578T breast 4.37% | NCI/ADR-RES ovarian -14.5%
inactive: EKVX NSCLC 42.5% | SN12C renal 48.5% | UO-31 renal 40.3% | TK-10 renal 34.1% | ACHN renal 61.3% | CAKI-1 renal 30.1% | CCRF-CEM leukemia 19.9% | MOLT-4 leukemia 44.8% | RPMI-8226 leukemia 29.9% | OVCAR-8 ovarian 25.2% | OVCAR-5 ovarian 66.7% | OVCAR-4 ovarian 47.4% | SK-OV-3 ovarian 16.9% | IGROV1 ovarian 49.9%

CC(=O)OCC(=O)C1(O)C(C)CC2C3C=C(C)C4=Cc5c(cnn5-c5ccccc5)CC4(C)C3C(O)CC21C (stereo not given)
inactive: SK-MEL-2 melanoma 25.1% | EKVX NSCLC 27% | SN12C renal 33.5% | TK-10 renal 38.7% | ACHN renal 22.8% | CAKI-1 renal 21.3% | CCRF-CEM leukemia 10.6% | OVCAR-8 ovarian 44.9% | OVCAR-5 ovarian 25.3% | SK-OV-3 ovarian 43.1% | OVCAR-3 ovarian 11.5%
active: UO-31 renal -11.6% | SR leukemia 2.76% | RPMI-8226 leukemia -18.3%
